Screening results deposited in PubChem BioAssay by several laboratories.
INS promoter inh: TRM-6 insulin promoter activity inhibition. AID 1273. 0.9% of 130,000 active. inhibition, % at 2 µM. TRM-6 cells (human fetal islet line), insulin promoter-eGFP reporter, imaging; reporter expression induced with tamoxifen;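 active means inhibition above the mean plus 3 SD, with well images judged a real hit on visual review, cut at about 60% in these data, passing the limit was not always enough; inconclusive means inhibition over the cutoff but images rejected on review; inactive means inhibition not above the cutoff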
Measles CPE: protection of cells from measles virus. 1.5% of 140,000 active. protection (pct of control), % at 4 µM. Measles virus-infected cells, CPE protection, absorbance. AID 841; in the data active means protection mostly above about 24%, no sharp cut-off; inactive means mostly below about 26%
ROMK primary: modulates human ROMK potassium channel activity. Tet-inducible ROMK, thallium flux fluorescence; actives lie on both sides. B-score at 10 µM. 2% of 130,000 active. AID 1918;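 active means signal ratio slope over the read window, or its plate-corrected B-score, at least 3 SD from the plate mean, either direction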;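 further: B-score of the F/F0 ratio slope over 7 to 12 s after thallium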
Target sequence (P48048 whole entry, looked up): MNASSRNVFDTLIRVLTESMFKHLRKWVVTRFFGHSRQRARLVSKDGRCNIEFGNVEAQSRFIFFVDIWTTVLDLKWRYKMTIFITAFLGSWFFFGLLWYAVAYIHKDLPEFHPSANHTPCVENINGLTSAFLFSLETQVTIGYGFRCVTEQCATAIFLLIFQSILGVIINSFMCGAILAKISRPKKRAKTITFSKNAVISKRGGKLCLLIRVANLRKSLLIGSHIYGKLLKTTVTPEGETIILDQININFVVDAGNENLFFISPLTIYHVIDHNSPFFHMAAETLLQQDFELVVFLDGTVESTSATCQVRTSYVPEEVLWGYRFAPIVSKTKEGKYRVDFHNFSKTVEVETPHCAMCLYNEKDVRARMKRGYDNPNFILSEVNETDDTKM
SDO1 yeast rescue: compounds rescuing growth of sdo1-depleted yeast, bone marrow failure model; AID 817; z-score at 10 µM; 0.21% of 140,000 active; S. cerevisiae sdo1-depleted JHY4D growth rescue, OD600 30 h; hits give high values; pdr5 snq2 efflux-pump mutant strain;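 active means z-score above 3 at both the 24 hr and the 30 hr optical density reads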;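 further: z-score against mean and SD of all compound wells on the same plate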
ROMK hit retest: human ROMK channel modulation, retest confirmation; 54% of 3,000 active; AID 1917; ROMK thallium flux, fluorescence ratio; hits give low values; normalized thallium flux (F/F0 slope) at 10 µM; shares compounds with ROMK primary;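 active means Flux at 10 µM at least 3 SD below or above vehicle control mean in one or both replicates; inconclusive means no clear call, values can overlap the other calls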
* marks the source's active call; other numbers are inactive results. Hits are enriched below; roughly 3% of the tested compounds scored in any of these assays.

`Cc1cc(C)nc(NC(=O)CSc2nccc(C)n2)n1` gave ROMK primary 2.8* and ROMK hit retest 0.079.
For COc1ccc(C(=O)c2no[n+]([O-])c2C(=O)c2ccc(OC)cc2)cc1 the results were INS promoter inh 18, Measles CPE 7, SDO1 yeast rescue -0.2 and ROMK hit retest inconclusive.
Screening CC(C)CC1N=C2c3ccccc3N=C(SCc3cc(=O)n4ccccc4n3)N2C1=O (configuration not stated) returned INS promoter inh -71 and ROMK primary -0.53.
Screening CN=C(Nc1ccc(Br)cc1)SC1CC(=O)N(c2ccc(OC)cc2)C1=O (configuration not stated) returned INS promoter inh -78 and ROMK primary 0.076.
`O=C1Nc2ccccc2/C1=C/c1cnc(-c2ccccc2)[nH]1` gave ROMK hit retest 0.048*.
For COc1ccccc1C(=O)Nc1c(C)n(C)n(-c2ccccc2)c1=O the results were Measles CPE 6 and SDO1 yeast rescue 0.67.
`O=C(COc1ccccc1[N+](=O)[O-])N/N=C/c1ccc(O)c([N+](=O)[O-])c1` gave ROMK primary 0.23.
CC(NCCC(c1ccccc1)c1ccccc1)c1ccccc1 (configuration not stated) was read as INS promoter inh -13, Measles CPE 15, ROMK primary -6.2*, SDO1 yeast rescue -1.7 and ROMK hit retest 0.046*.
Screening COCCNC(=O)c1ccccc1NC(=O)c1ccccc1SC returned INS promoter inh -83, ROMK primary 3.2* and ROMK hit retest 0.084.
Screening Cc1ccc2[nH]c(=O)c(CN(Cc3ccccc3)C(=S)NCCCN(C)C)cc2c1 returned INS promoter inh 33, ROMK primary -3.2* and ROMK hit retest inconclusive.
Screening C/C(CC1CC2=C(CC1(C)C)C(C)(C)CCC2)=N\NC(N)=S (configuration not stated) returned INS promoter inh -35, Measles CPE 5, ROMK primary -0.7 and SDO1 yeast rescue -0.8.
Screening O=C(CSc1nc2c(c(=O)n1-c1ccc(Cl)cc1)SCC2)Nc1ccc2c(c1)OCCO2 returned INS promoter inh 10, Measles CPE 7 and SDO1 yeast rescue 0.32.
CCN(CC)c1ccc2cc(C#N)c(=O)oc2c1 was read as INS promoter inh -10 and ROMK hit retest 0.046*.
For CC(=O)Nc1cccc(C(=O)/C=C/c2ccc(N(C)C)cc2)c1 the results were INS promoter inh -23, Measles CPE 22, ROMK primary -3.7*, SDO1 yeast rescue -0.84 and ROMK hit retest 0.048*.
O=[N+]([O-])c1ccc(CN2C=NS(=O)(=O)c3ccccc32)cc1 was read as INS promoter inh 33 and ROMK primary -0.16.
Screening CCCC(c1nnnn1Cc1ccc(F)cc1)N1CCN(C2CCCCC2)CC1 (configuration not stated) returned Measles CPE 3, SDO1 yeast rescue -0.08 and ROMK hit retest 0.052*.
For O=C(NC1CCCCCC1)c1cc(S(=O)(=O)N2CCCCC2)ccc1N1CCOCC1 the results were INS promoter inh 27, ROMK primary -3.2* and ROMK hit retest 0.061*.
`COc1ccc(C2=NOC3(CC(=O)N(c4ccc5ccccc5c4)C3=O)C2)c(OC)c1` (configuration not stated) gave INS promoter inh 26 and SDO1 yeast rescue 0.
`Cc1cc(C)n2nc(SCC(=O)c3cc(C)n(-c4cc(C)on4)c3C)nc2n1` gave Measles CPE 4, SDO1 yeast rescue -0.64 and ROMK hit retest 0.078.
`COc1cccc(CNC(=O)CSCc2cnn(-c3ccccc3)c2-n2cccc2)c1OC` gave INS promoter inh -32, Measles CPE 12, ROMK primary -3.3*, SDO1 yeast rescue -1.3 and ROMK hit retest 0.079.
Screening COc1ccc(-c2nn(-c3ccccc3)cc2CO)cc1 returned INS promoter inh -6, Measles CPE 6, ROMK primary 0.031 and SDO1 yeast rescue 1.2.
`COc1ccc(NC(=O)/C(=C\c2ccncc2)NC(=O)c2ccccc2)cc1` gave INS promoter inh 58 and ROMK primary -0.19.
`CCN1/C(=C\c2ccc3cc(C)ccc3[n+]2CC)Sc2cc(C)c(C)cc21` gave INS promoter inh -413, ROMK primary -5* and ROMK hit retest 0.047*.
For C=CCn1cccc(C(=O)Nc2cc(OC)ccc2OC)c1=O the results were INS promoter inh -19 and ROMK primary -0.076.
For O=C(Nc1nccs1)c1ccc2c(=O)n3c(nc2c1)CCCCC3 the results were Measles CPE 24 and SDO1 yeast rescue -1.7.
COC(=O)C1CCN(c2cnccn2)CC1 was read as ROMK hit retest 0.078.
CCCNc1nc(Cl)nc(NC(C)(C)C)n1 was read as ROMK primary -3.8* and ROMK hit retest 0.053*.
For O=S(=O)(Nc1nc2c(s1)CCCC2)c1ccc(Br)cc1 the results were INS promoter inh 3, Measles CPE 6, ROMK primary -3.2*, SDO1 yeast rescue -0.67 and ROMK hit retest 0.076.
For CCOC(=O)N1CCC(n2c(SCC(=O)Nc3ccccc3OC)nc3ccccc3c2=O)CC1 the results were INS promoter inh 48, Measles CPE 6, ROMK primary -4.2*, SDO1 yeast rescue -0.58 and ROMK hit retest 0.065*.
Screening CC12CC3(C)CC(C)(C1)CC(C(=O)NC(=S)NC(C)(C)C)(C2)C3 returned INS promoter inh 33, Measles CPE 10, ROMK primary 2.5*, SDO1 yeast rescue -0.9 and ROMK hit retest inconclusive.
Cc1ccsc1/C=N/NC(=O)c1ccncc1 was read as INS promoter inh 19 and ROMK primary 0.92.
Screening COc1ccc(NCc2nnc(SCC(=O)c3ccc(OC)cc3)n2C)cc1 returned INS promoter inh 12, Measles CPE 22, ROMK primary -1.4 and SDO1 yeast rescue -0.56.
For CCOC(=O)CSc1nnc(CNc2ccc(Cl)cc2)n1Cc1ccccc1 the results were INS promoter inh 0, Measles CPE 2, ROMK primary -3.8*, SDO1 yeast rescue -1.8 and ROMK hit retest 0.063*.
CCCC(=O)Nc1ccc2c(c1)nc1n2CCN(C2CCCCC2)C1 was read as INS promoter inh 7 and ROMK primary -2.2.
COc1ccc(OC)c(S(=O)(=O)n2nnc3cc(Cl)ccc32)c1 was read as Measles CPE 6, ROMK primary 0.7 and SDO1 yeast rescue 0.05.
Screening COc1cc(/C=C/C(=O)NCCN2CCOCC2)cc(OC)c1OC returned INS promoter inh -24, Measles CPE 7, ROMK primary 0.88 and SDO1 yeast rescue 0.32.
